Paper PMC4336329 (PLoS ONE, 2015)
In all, about 310,000 compounds went through this assay and about 14,000 (4.5%) showed an effect of 50% or more. The effect is printed as a negative number. The sample holds strong results, similar compounds and a random draw of the others, so the mix is not that of the screen.

molecular target: human ether-à-go-go-related gene (hERG) potassium channel (human, UniProt Q12809); assay: primary screen, population patch clamp on CHO cells stably expressing hERG; higher = less effect of the substance
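Further: peak tail current of the secondary pulse compared with the same well before compound.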

Sequence of human ether-à-go-go-related gene (hERG) potassium channel (Q12809 whole entry, looked up): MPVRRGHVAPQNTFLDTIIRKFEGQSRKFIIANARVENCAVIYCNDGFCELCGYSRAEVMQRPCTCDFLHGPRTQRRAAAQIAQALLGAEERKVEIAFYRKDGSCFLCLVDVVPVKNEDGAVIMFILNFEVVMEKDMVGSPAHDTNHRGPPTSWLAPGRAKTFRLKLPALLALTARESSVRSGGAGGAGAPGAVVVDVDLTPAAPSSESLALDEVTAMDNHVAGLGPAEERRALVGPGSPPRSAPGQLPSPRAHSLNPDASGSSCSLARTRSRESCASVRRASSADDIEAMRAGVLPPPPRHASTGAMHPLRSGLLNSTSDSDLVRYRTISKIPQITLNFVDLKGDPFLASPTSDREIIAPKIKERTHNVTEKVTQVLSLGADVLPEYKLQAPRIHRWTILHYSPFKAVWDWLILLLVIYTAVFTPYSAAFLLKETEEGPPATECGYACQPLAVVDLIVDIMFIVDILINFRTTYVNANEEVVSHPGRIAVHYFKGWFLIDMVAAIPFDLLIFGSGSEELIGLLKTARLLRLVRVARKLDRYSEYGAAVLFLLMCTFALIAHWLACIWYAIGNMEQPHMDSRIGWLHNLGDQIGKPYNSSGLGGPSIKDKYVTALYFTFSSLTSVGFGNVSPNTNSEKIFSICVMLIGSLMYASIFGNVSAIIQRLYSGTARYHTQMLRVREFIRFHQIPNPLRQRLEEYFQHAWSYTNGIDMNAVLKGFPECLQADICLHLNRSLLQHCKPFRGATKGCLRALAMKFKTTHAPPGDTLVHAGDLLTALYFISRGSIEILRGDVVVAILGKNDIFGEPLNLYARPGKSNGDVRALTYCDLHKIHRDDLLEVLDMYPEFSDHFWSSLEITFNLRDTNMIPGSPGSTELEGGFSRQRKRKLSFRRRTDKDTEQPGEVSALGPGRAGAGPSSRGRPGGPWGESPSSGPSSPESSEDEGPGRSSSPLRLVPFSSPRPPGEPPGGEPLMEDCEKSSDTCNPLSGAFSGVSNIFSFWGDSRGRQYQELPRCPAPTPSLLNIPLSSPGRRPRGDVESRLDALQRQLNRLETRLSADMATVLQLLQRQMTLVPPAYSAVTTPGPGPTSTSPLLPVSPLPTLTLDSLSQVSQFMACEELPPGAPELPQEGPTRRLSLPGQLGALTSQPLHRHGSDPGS

Row | SMILES | hERG current change (%, negative = inhibition) at 10uM [%]
1 | Cc1cccc(NC(=O)CCCCCN2C(=O)[C@@H]3Cc4ccccc4CN3C2=O)c1 | -21.7
2 | CN1CCN(CCNC(=O)c2ccc3nc(-c4ccc(F)cc4)c(-c4ccc(F)cc4)nc3c2)CC1 | -50.6
3 | COC(=O)c1ccc(NC(=O)CS(=O)(=O)Cc2ccccc2)cc1 | 1.28
4 | COc1ccc(NC(=O)c2ccc(Cn3cc(Cl)cn3)cc2)cc1 | 1.21
5 | Cc1cccc[n+]1CC(=O)c1ccc(NC(=O)c2ccccc2)cc1.[Br-] | 28.6
6 | N#Cc1ccccc1S(=O)(=O)N1CCN(CC(=O)Nc2ccccc2C(=O)NC2CC2)CC1 | -66.5
7 | Cc1nnc(SCC(=O)N2CCc3ccccc3C2)n1-c1ccccc1 | -23.6
8 | O=C(c1cccc([N+](=O)[O-])c1)N1CCN(c2ncccn2)CC1 | -8.55
9 | O=C1CC(C(=O)N2CCc3ccccc32)CN1c1ccccc1 (centres unmarked) | -6.98
10 | O=C(NC1CCN(Cc2cccc([N+](=O)[O-])c2)CC1)c1ccccc1 | -53.7
11 | O=C(C1CCN(CCCc2ccccc2)CC1)N(CCc1ccccc1)Cc1ccccc1.O=C(O)C(=O)O | -75
12 | Cc1nnc(SCC(=O)Nc2cccc(N)c2)n1-c1ccccc1 | -10.1
13 | CC(=O)c1ccc(N(CC(=O)NC2CCCC2)C(=O)c2csnn2)cc1 | 13.8
14 | Cc1ccc(C(=O)N(C)CCOc2ccccc2)cc1S(=O)(=O)N1CCOCC1 | -15.6
15 | COc1ccccc1C(=O)C1CCCN(C(=O)c2cc(C(C)C)no2)C1 (centres unmarked) | -5.26
16 | O=C(c1ccc(-c2ccc([N+](=O)[O-])cc2)o1)N1CCCCC1 | -58.4
17 | C=CCn1c(SCn2nnc3ccccc3c2=O)nnc1-c1ccc(Cl)cc1 | -61.2
18 | CCOC(=O)C1(CCCc2ccccc2)CCN(C(=O)c2ccoc2)CC1 | -54.3
19 | O=C(Nc1nc2n(n1)C(c1ccc(Cl)cc1)CC(c1ccc(Cl)cc1)N2)c1ccco1 (centres unmarked) | -38.3
20 | COc1ccc(-c2nc(CS(=O)CC(=O)NCc3ccccn3)c(C)o2)cc1 (centres unmarked) | 6.44
21 | Cc1cc(C(=O)N/N=C/c2ccc(-c3cccc(Cl)c3)o2)n[nH]1 | 11.3
22 | CCOC(=O)c1ccc(NC(=O)Cn2cc3c(n2)CCC(C)C3)cc1 (centres unmarked) | -4.16

Row | SMILES | hERG current change (%, negative = inhibition) at 10uM [%]
23 | CCCC(=O)N(CCN1CCOCC1)c1nc2c(OC)ccc(OC)c2s1.Cl | -15.5
24 | O=C1CC(C(F)(F)C(F)(F)C(F)(F)F)=Nc2ccccc2N1 | -15.1
25 | O=c1ccc(/C=C/c2ccccc2)nn1Cc1ccc(Cl)cc1Cl | 8.47
26 | O=S(=O)(c1cccc(C(F)(F)F)c1)N1CCC(CO)(CCCc2ccccc2)CC1 | -6.59
27 | CC1CCN(C(=S)SCc2nc(N)nc(Nc3ccccc3)n2)CC1 | -2.72
28 | O=C1C2(c3ccccc3)CN(CCCO)CC1(c1ccccc1)CN(CCCO)C2 | -50.4
29 | CCOC(=O)c1c(CSc2ccccc2)n(C)c2ccc(O)c(CN3CCN(C)CC3)c12 | -22.6
30 | CCC1=NN2C(=N)/C(=C\c3cccn3-c3c(C)cccc3C)C(=O)N=C2S1 | -79.4
31 | O=C(OCc1ccc(F)cc1)c1cc(S(=O)(=O)N2CCCCC2)ccc1N1CCOCC1 | 2.16
32 | O=C(CN(Cc1ccc2c(c1)OCO2)C(=O)CNS(=O)(=O)c1ccccc1)NCc1ccco1 | -22
33 | Cn1nc(C(=O)NC2CCCCC2)c2ccccc2c1=O | -15.3
34 | Oc1ccccc1CN1CCCC(N2CCc3ccccc3C2)C1 (centres unmarked) | -38.8
35 | O=C(Nc1ccc(Cl)c(C(F)(F)F)c1)C(=O)N1CCCCC1 | -1.61
36 | OCC1(Cc2cccc(Cl)c2)CCCN(Cc2ccc3cc(F)ccc3n2)C1 (centres unmarked) | -23.8
37 | CC(C)CNC(=O)c1cc([N+](=O)[O-])ccc1N1CCOCC1 | 4.47
38 | CS(=O)(=O)N1CCN(c2ccccc2NC(=O)c2cc3ccccc3o2)CC1 | 7.78
39 | CC1C(c2ccccc2)C(C#N)(C#N)C2(C#N)C(=O)NC1(N)C2C (centres unmarked) | -3.25
40 | CC(NC(=O)/C=C/c1cnc2ccccc2n1)C12CC3CC(CC(C3)C1)C2 (centres unmarked) | -10.1
41 | CCc1cccc2c(C(=O)COC(=O)c3ccccc3)c[nH]c12 | 11.7
42 | CC(=O)N(C)c1ccc(NC(=O)N2CCOCC2)cc1 | 4.94
43 | Cc1ccc(S(=O)(=O)n2nc(OC(=O)c3ccccc3F)cc2N)cc1 | 9.49
44 | COc1ccccc1NS(=O)(=O)c1cccc(NC(=O)c2ccc3ccccc3n2)c1 | 3.05

Row | SMILES | hERG current change (%, negative = inhibition) at 10uM [%]
45 | O=C(C1CCCN(S(=O)(=O)c2cccc3cccnc23)C1)N1CCN(c2ccc(F)cc2)CC1 (centres unmarked) | -67.5
46 | O=C(c1ccc2c(c1)OCO2)C1CCCN(Cc2c(F)cccc2Cl)C1 (centres unmarked) | -32.5
47 | O=C(O)C(=O)O.OC1CCCN(CC(O)COC(c2ccc(F)cc2)c2ccc(F)cc2)C1 (centres unmarked) | -57.6
48 | CCN1CCN(CCCNC(=O)c2ccc3c(Cl)c4c(nc3c2)CCCC4)CC1 | -46.8
49 | O=C(Nc1ccc2c(c1)CCC2)Nc1ccc2c(c1)OCO2 | 6.88
50 | Cc1cc(Br)c(S(=O)(=O)NCc2ccncc2)cc1C | 7.87
51 | COc1ccc(NC(=O)CS(=O)CC(=O)NCC2OCCc3ccccc32)cc1 (centres unmarked) | 16.2
52 | O=C(NC1CCS(=O)(=O)C1)/C(=C\c1ccccc1)NC(=O)c1ccccc1 (centres unmarked) | -11
53 | COc1ccc(CN=C2NC(=O)CC(C(=O)Nc3cc(C)cc(C)c3)S2)cc1 (centres unmarked) | -18.4
54 | CCN1CCN(CCCNC(=O)c2ccc(NC(=O)C3=C(C)OCCS3)cc2)CC1 | 17.6
55 | COc1ccc(C(=O)Nc2ccc(NC(=O)C(C)C)nc2)cc1 | 18.9
56 | N=c1ccccn1CC(O)COc1ccccc1 (centres unmarked) | -3.09
57 | Nc1nc(CSCCO)nc(Nc2ccc(F)cc2)n1 | 16.1
58 | COc1ccc(-c2c(C)n([O-])c(C)c(-c3ccccc3)[n+]2=O)cc1OC | 7.35
59 | COC(=O)c1ccc(NC(=O)CCc2nnc3ccc(NCc4ccco4)nn23)cc1 | 18.4
60 | CC(NC(=S)NC1CCCCC1)C(c1cccs1)N1CCOCC1 (centres unmarked) | -0.732
61 | Cc1cc(C)c(NC(=O)Nc2ccccc2)c(C)n1 | 23.4
62 | O=C(CSc1nc2ccccc2c(=O)n1Cc1ccco1)N1CCN(c2ccccc2)CC1 | -74.9
63 | O=C(COc1ccc([N+](=O)[O-])cc1)Nc1ccc(N2CCCC2)cc1 | 12.1
64 | Cc1ccc(N(C)S(=O)(=O)c2ccc(-c3cnc(C4CC4)o3)cc2)cc1 | 8.38
65 | COC(=O)CC(NC(=S)NC(=O)c1ccccc1)c1ccc(Br)cc1 (centres unmarked) | 6.8
66 | COCCNC(=O)c1ccccc1-c1nc(-c2ccccc2Cl)no1 | -9.09

Row | SMILES | hERG current change (%, negative = inhibition) at 10uM [%]
67 | C[N+]1(C)[C@@H]2CC[C@H]1CC(OC(=O)C(c1ccccc1)c1ccccc1)C2.[I-] (some centres unmarked) | 18
68 | CCN(CC)CCN1C(=O)c2ccccc2NC1c1ccc(F)cc1 (centres unmarked) | -64.3
69 | CC1CCN(C(=O)c2[nH]cnc2C(=O)NC2CCN(C(=O)OC(C)(C)C)CC2)CC1 | 9.62
70 | CCOC(=O)CN(C(=O)COc1nc(-c2ccccc2)cc(C)c1C#N)c1ccc(F)cc1 | 1.18
71 | O=C(COc1ccccc1Cl)NCCCNC(=O)c1ccco1 | 2.17
72 | COc1ccc(S(=O)(=O)N(CCCN2CCOCC2)Cc2cccc3ccccc23)cc1 | -48.6
73 | Cc1nn(C)c(C)c1/C=N/NC(=O)c1csc2ccccc12 | -2.45
74 | CCN(CC)CCCNC(=O)c1cc2c(-c3cccc(OC)c3)nn(C)c2s1 | -44.7
75 | Cc1csc2nc(COC(=O)c3cccc(N(C)C)c3)cc(=O)n12 | -32.5
76 | N#Cc1nc(-c2cccs2)oc1NCCc1ccccc1 | 3.08
77 | CCOC(=O)C1=C(COC(=O)c2ncc(Cl)c(Cl)c2Cl)NC(=O)NC1C (centres unmarked) | -60.6
78 | COc1ccc(OCCOC(=O)c2cc(S(=O)(=O)N3CCOCC3)c(Cl)cc2Cl)cc1 | -17.7
79 | CCC(=O)c1ccc(N2CCN(C(=O)c3cc([N+](=O)[O-])ccc3F)CC2)c(F)c1 | -42.9
80 | O=C(Nc1c(C(=O)N2CCOCC2)cnn1-c1ccccc1)c1ccc([N+](=O)[O-])cc1 | -16
81 | COc1ccc(NC(=O)c2ccccc2NC(=O)CN2CCCCCC2)cc1 | 8.82
82 | O=C(NCc1nc2ccccc2[nH]1)C1=C[C@H](c2ccccc2)C[C@H](OCc2ccc(CO)cc2)O1 | -13.6
83 | N#Cc1ccc(OCC(=O)OCC(=O)Nc2cc(C(F)(F)F)ccc2N2CCOCC2)cc1 | -57.7
84 | CC(=O)OC1COC(n2ccc3cc([N+](=O)[O-])ccc32)C(OC(C)=O)C1OC(C)=O (centres unmarked) | -12.2
85 | COc1cc2c(c(OC)c1OC)C(=O)CC2 | 15.6
86 | O=C(O)/C=C/c1cn(Cc2ccccc2)nc1-c1cccnc1 | 12
